For some of these results: Potency and affinity values are given separately. The source made the active and inactive calls. No rule for the calls is given here.
What was measured:
[1] = blockers of polyQ-driven CASP3 activation – cell-based (AID 1583); conditions: polyglutamine-induced caspase-3 activation, cell assay; stronger effect = higher value;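 tested at 10 µM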
[2] = yeast 75Q aggregation reduction – 75Q-TubU reporter (AID 1593); conditions: Yeast 75Q polyglutamine aggregation reporter
[3] = restoration of touch response, mutant HTT neurons – whole organism, C. elegans mechanosensory neurons, N-terminal huntingtin (AID 1599); conditions: C. elegans polyQ-huntingtin mechanosensory neurons, stronger effect = higher value
[4] = blockers of cytochrome c efflux from mitochondria – biochemical, purified mitochondria (AID 1603); conditions: stronger effect = lower value;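 also: mouse liver mitochondria challenged with calcium chloride; signal normalized to the plate average as 100%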
[5] = polyglutamine aggregate formation blockers (AID 1604); conditions: polyglutamine-induced protein aggregation inhibition assay; stronger effect = higher value; tested at 2.5 µM
[6] = compounds altering viability of human ES cells (AID 493140); conditions: human embryonic stem cell survival screen; stronger effect = higher value;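 also: cells exposed to compounds for four days before counting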

| Structure (SMILES) | inhibition [1] | score [2] | rescue above control [3] | cytochrome c release ratio [4] | inhibition of aggregation [5] | survival [6] |
| --- | --- | --- | --- | --- | --- | --- |
| NC(Cc1cc(I)c(Oc2ccc(O)c(I)c2)c(I)c1)C(=O)O (stereo unspecified) | 2% | 1.27 | -0.14 | 4.78 | 79.3% | – |
| O=C1C(c2c(O)[nH]c3ccccc23)=Nc2ccccc21 | – | – | – | – | – | 88 (inactive) |
| CN1CCC[C@H]1c1cccnc1 | -24.3% | 1.39 | 3.58 | 0.71 | 47.1% | – |
| CN1C2CCC1CC(OC(c1ccccc1)c1ccccc1)C2 (stereo unspecified) | -6.22% | 1.2 | -5.92 | 1 | 62% | – |

Reference: PubChem BioAssay
